Test in all cases: MAPPIT interaction score (arbitrary units); higher = stronger binary interaction signal, active = hit call of the paper
One assay has as its target Bx. The settings on record: MAPPIT configuration: N-N; pair source set: screen_2.
For the next assay, the target named is CG5618. The settings on record: MAPPIT configuration: N-N; pair source set: Curagen_low_conf.
The target in a further assay is Lim1. The conditions noted are these: MAPPIT configuration: N-N; pair source set: Curagen_high_conf.
For a further assay, the target named is BicD. The settings on record: MAPPIT configuration: N-C; pair source set: Lit-BM-16.
The next assay addresses Bro. The conditions noted are these: MAPPIT configuration: N-N; pair source set: screen_2.
A further assay has as its target C15. The conditions noted are these: MAPPIT configuration: N-N.
The next assay addresses CG5050. The conditions noted are these: MAPPIT configuration: N-N; pair source set: Curagen_high_conf.
Another assay concerns the target rdx. The settings on record: MAPPIT configuration: N-N; pair source set: Curagen_high_conf.
In a further assay the target is CG8813. The conditions noted are these: MAPPIT configuration: N-N; pair source set: Lit-BS-16.
For a further assay, the target named is Lamtor3. The conditions noted are these: MAPPIT configuration: N-N; pair source set: Curagen_high_conf.
A further assay concerns the target Nplp1. The conditions noted are these: MAPPIT configuration: N-N; pair source set: Curagen_low_conf.
Another assay concerns the target Rm62. The settings on record: MAPPIT configuration: N-N; pair source set: Curagen_low_conf.
The target in a further assay is Traf-like. The settings on record: MAPPIT configuration: N-N; pair source set: Curagen_low_conf.
In the next assay the target is row. The settings on record: MAPPIT configuration: N-N; pair source set: Curagen_low_conf.
Another assay has as its target Baldspot. The settings on record: MAPPIT configuration: N-C; pair source set: screen_4.
Another assay deals with EMC5. The settings on record: MAPPIT configuration: N-C; pair source set: screen_3.
The target in another assay is Ude. The conditions noted are these: MAPPIT configuration: N-C; pair source set: screen_3.

Values without a mark were called inactive.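 Rule for the calls: active = MAPPIT score above the 99th percentile of random reference set scores in the same batch; inactive = at or below it.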
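Note: HEK293T cells with Epo stimulation, STAT-responsive firefly luciferase reporter, fold induction versus unstimulated cells divided by the larger fold induction of two negative controls lacking either bait or prey.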

B1: Chi (protein)
chain: MSWQDYVDNQLLASQCVTKACIAGHDGNIWAQSSGFEVTKEELSKLISGFDQQDGLTSNGVTLAGQRYIYLSGTDRVVRAKLGRSGVHCMKTTQAVIVSIYEDPVQPQQAASVVEKLGDYLITCGY
As for B1, the MAPPIT interaction score in the assay with Bx is 6.14 (active); with CG5618, 0.207; with Lim1, 1.91.

B2: BicD (protein)
chain: MSSASNNGPSADQSVQDLQMEVERLTRELDQVSSASAQSAQYGLSLLEEKSALQQKCEELETLYDNTRHELDITQEALTKFQTSQKVTNKTGIEQEDALLNESAARETSLNLQIFDLENELKQLRHELERVRNERDRMLQENSDFGRDKSDSEADRLRLKSELKDLKFRETRMLSEYSELEEENISLQKQVSSLRSSQVEFEGAKHEIRRLTEEVELLNQQVDELANLKKIAEKQMEEALETLQGEREAKYALKKELDGHLNRESMYHISNLAYSIRSNMEDNASNNSDGEEENLALKRLEADLSTELKSPDGTKCDLFSEIHLNELKKLEKQLESMESEKTHLTANLREAQTSLDKSQNELQNFMSRLALLAAHVDALVQLKKQIDVKEQGKEGGQKKDELEQQLRALISQYANWFTLSAKEIDGLKTDIAELQKGLNYTDATTTLRNEVTNLKNKLLATEQKSLDLQSDVQTLTHISQNAGQSLGSARSTLVALSDDLAQLYHLVCTVNGETPTRVLLDHKTDDMSFENDSLTAIQSQFKSDVFIAKPQIVEDLQGLADSVEIKKYVDTVSDQIKYLKTAVEHTIDMNKHKIRSEGGDALEKVNTEEMEELQEQIVKLKSLLSVKREQIGTLRNVLKSNKQTAEVALTNLKSKYENEKIIVSDTMSKLRNELRLLKEDAATFSSLRAMFAARCEEYVTQVDDLNRQLEAAEEEKKTLNQLLRLAVQQKLALTQRLEEMEMDREMRHVRRPMPAQRGTSGKSSFSTRPSSRNPASSNANPF
On to B2, for which the MAPPIT interaction score with BicD is -0.381.

B3: run (protein)
chain: MHLPAGPTMVANNTQVLAAAAAAAAAAAAAVAQGPGPQQSSNATTASAIAINPAQSLANTSTHSASSTGSSTPDLSTNNTSSSSNATTSPQNSAKMPSSMTDMFASLHEMLQEYHGELAQTGSPSILCSALPNHWRSNKSLPGAFKVIALDDVPDGTLVSIKCGNDENYCGELRNCTTTMKNQVAKFNDLRFVGRSGRGKSFTLTITIATYPVQIASYSKAIKVTVDGPREPRSKQSYGYPHPGAFNPFMLNPAWLDAAYMTYGYADYFRHQAAAQAAQVHHPALAKSSASSVSPNPNPSVATSSSSAVQPSEYPHPAAAVAAAAGQPAAMMPSPPGAAPATPYAIPQFPFNHVAAAAAAKAATPHAFHPYNFAAAAGLRARNAALHHQSEPVHVSPASSRPSSSSPTQQHVLLKLNTSIETSSIHEQSASDGDSDDEQIDVVKSEFDLDKSLDVAPLRMRCDLKAPSAMKPLYHESGPGAVANSRQPSPETTTKIKSAAVQQKTVWRPY
As for B3, the MAPPIT interaction score with Bro was 3.14 (active).

B4: Polr3F (protein)
chain: MATEVSQLLLAVVQGIPAGATNDDLTKALPDVPAATRVEALNILLQEGGIEILKKGEKLVYRAKDPEKKSALPKDADNEEKVVYGIVEEGGNKGIWIRDIRMKSNLNMIQLNKILKNLETKKLIKAVKSVNASKKKVYMLYNLEPDLSITGGAWYQDQDFEVEFVDVLNQQCLRFLQMKRDSAEKKREGPLAFKQMSCCTVNEVQKFISDLGISKVNLAEADLETILKTVVYDGNAERVRQQDGSFVYRAVNAPLPPTGLVQMPCGICPVIKNCSNCGDVTAITCEYMRDWLD
B4: the values for the MAPPIT interaction score in the assay with C15 (pair source set: Lit-BS-16), with CG5050 and with rdx were 0.0584, 0.169 and -0.105, respectively.

B5: Rm62 (protein)
chain: MLKLVQYIAPRVGGATPRPTACGWGNLLLISPRSGASSEKCITQRRHFLFSSASSSGTFASSSSLCTEQRQQFHGSRRNRETILFPSTYSSLQAQSQRAFRDSSKPDSDDYVDSIPKAEQRTRTRKSLFNDPDERTEEIKIEGVMAPHDRDFGHSGRGGRGGDRGGDDRRGGGGGGNRFGGGGGGGDYHGIRNGRVEKRRDDRGGGNRFGGGGGFGDRRGGGGGGSQDLPMRPVDFSNLAPFKKNFYQEHPNVANRSPYEVQRYREEQEITVRGQVPNPIQDFSEVHLPDYVMKEIRRQGYKAPTAIQAQGWPIAMSGSNFVGIAKTGSGKTLGYILPAIVHINNQQPLQRGDGPIALVLAPTRELAQQIQQVATEFGSSSYVRNTCVFGGAPKGGQMRDLQRGCEIVIATPGRLIDFLSAGSTNLKRCTYLVLDEADRMLDMGFEPQIRKIVSQIRPDRQTLMWSATWPKEVKQLAEDFLGNYIQINIGSLELSANHNIRQVVDVCDEFSKEEKLKTLLSDIYDTSESPGKIIIFVETKRRVDNLVRFIRSFGVRCGAIHGDKSQSERDFVLREFRSGKSNILVATDVAARGLDVDGIKYVINFDYPQNSEDYIHRIGRTGRSNTKGTSFAFFTKNNAKQAKALVDVLREANQEINPALENLARNSRYDGGGGRSRYGGGGGGGRFGGGGFKKGSLSNGRGFGGGGGGGGEGRHSRFD
Regarding B5, the MAPPIT interaction score with C15 (pair source set: Curagen_low_conf) is -0.475; in the assay with C15 (pair source set: Finley_Y2H), 0.053; with CG8813, -0.848; with Lamtor3 it was 0.248; with Nplp1 it was -0.193; with Rm62, -0.712. For the same molecule, the MAPPIT interaction score with Traf-like was 0.928; in the assay with row it was 0.558.

B6: oxt (protein)
chain: MEQSVSARWLKRYRAFFLILLLIVAIQLFLAYKSLDIVGGGSGSGFDAAEAPASPPPPHAQARVQPPARTKLTAQQLGFQPECDILAREAISALQRAKTKDCREHIAQIACAIQAGRFYAPQLRSSCPAGNHTANVSLGCFKDEKDRRLLAGYYSSSKTSNSPAKCVELCLQSGYPYAGVQYGRECFCGYDPPPKASKLPDSSCNTKCLGNAKEICGGFYAMNIYETGIAKFTAQLAATTPSEETKRVRIAFLLTLNGRALRQVHRLLKALYAPEHVYYIHVDERQDYLYRKLLELESKFPNIRLARKRFSTIWGGASLLTMLLQCMEDLLQSNWHWDFVINLSESDFPVKTLDKLVDFLSANPGRNFVKGHGRETQKFIQKQGLDKTFVECDTHMWRIGDRKLPAGIQVDGGSDWVALSRPFVGYVTHPREDDELLQALLKLFRHTLLPAESFFHTVLRNTKHCTSYVDNNLHVTNWKRKQGCKCQYKHVVDWCGCSPNDFKPEDWPRLQATEQKSLFFARKFEPVINQAVLLQLEEWLYGPYTSEYANLHGYWQSLYHHEDVHGSGDDLARSIGDSVMRLSARQAKLYPLELIELTHYLHRDQYKGFLVRYRARGSTGKPLHLETRVRPTQQGKLARNARFSKRLRNFEVSTDFDQKEQIARNFGKLLGPQSDLLLSYTLQANADSGAASHSYNLTLLWIDPLGRLQDFNELHVEDSTSDVINHSKTLLKHPITPGIWTAKLIGRNSIYAQLKFLIAPLAYYKGYPLAKSSDAEALNAGLTVALPEDFEMPVEWQQHLQTDDEQFTMREESLAKGKMLGQELHSWIDGLVGQFFQLRESCVVEADSEVSLPLCSDAPWSSLAPDPKSDVDALLK
For the molecule B6, the MAPPIT interaction score with Baldspot was 0.0528; with EMC5, -0.000675; in the assay with Ude it was 0.189.

The values above are taken from the supplement of paper PMC10105736.
